In PubChem BioAssay AID1817 (Sanford-Burnham Center for Chemical Genomics, 2009):
Among all 290,000 compounds or so, about 50 (0.02%) were called active.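 How the source made its calls: active means displacement of at least 50% at 20 µM, with a fluorescence ratio check between 0.3 and a set limit; inactive means the rest.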 Many of the other results were omitted from the sample, so actives are more common in it than they were. Results with a measured potency or affinity are listed apart.

target: E3 ubiquitin-protein ligase SIAH1 (Homo sapiens) (UniProt Q8IUQ4); experiment: blockers of Siah-1 interaction with plectin peptide – biochemical, fluorescence polarization, rhodamine-plectin, uHTS, primary screen (AID 1817); conditions: Siah-1 / rhodamine-plectin peptide fluorescence polarization; at 20 µM; hits give high values;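 further: plate controls were Siah plus tracer with DMSO for no effect and tracer alone without Siah for full effect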
Sequence (Q8IUQ4 whole entry, looked up): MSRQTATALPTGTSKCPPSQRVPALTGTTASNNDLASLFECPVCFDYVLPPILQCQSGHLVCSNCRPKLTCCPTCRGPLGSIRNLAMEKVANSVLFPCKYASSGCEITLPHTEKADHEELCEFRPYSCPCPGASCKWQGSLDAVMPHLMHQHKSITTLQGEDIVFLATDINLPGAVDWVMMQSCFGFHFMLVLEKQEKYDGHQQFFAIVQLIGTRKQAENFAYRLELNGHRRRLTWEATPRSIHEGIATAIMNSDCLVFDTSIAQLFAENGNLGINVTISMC

displacement, inactive:
COc1ccc2c(c1O)C(=O)c1ccccc1C2=O 2.4%
O=C(CN1C(=O)N/C(=C\c2ccccc2OCc2ccc(C(=O)O)cc2)C1=O)Nc1ccc(F)cc1 1.1%
COCCNC(=O)CSc1nc2cc(OC)c(OC)cc2c(=O)n1Cc1ccc(OC)cc1 0.2%
O=C(N1CCN(c2ccccc2F)CC1)C12CC3CC(CC(C3)C1)C2 -8.1%
O=C(NN1C(=O)C2C3C=CC(C3)C2C1=O)c1ccncc1 (centres undefined) 3.2%
Cc1c(C)n(C(=O)CSc2ncn[nH]2)c2ccccc12 -4.9%
C1CC2CN(c3nc4nonc4nc3N3CCSCC3)CCN2C1 (centres undefined) 1.1%
CN1C(=O)NC(c2ccccc2[N+](=O)[O-])C2=C1CC(C)(C)CC2=O (centres undefined) 4.2%
CC(=O)Nc1cccc(Oc2ncccc2[N+](=O)[O-])c1 -3%
COCCNC(=S)N(CCc1c(C)[nH]c2ccc(C)cc12)Cc1ccco1 1.4%
COc1ccc(N2CCN(C(C)C(=O)N3CCc4ccccc43)CC2)cc1 (centres undefined) -5.4%
COc1ccc(OC)c(-c2c3cc(O)c(=O)cc-3oc3cc(O)c(O)cc23)c1 58.5%
O=C(Cn1cnc2c(cnn2-c2ccccc2)c1=O)N1CCN(c2ccc(F)cc2)CC1 0.6%
COC(=O)c1ccc2c(=O)n(CCCN3CCCC3=O)c(=S)[nH]c2c1 -3.7%
O=C(NC1CCCC1)c1ccc(COc2ccccc2Br)o1 2.7%
CCCc1nnc(NC(=O)C2CC(=O)N(CCc3ccc(F)cc3)C2)s1 (centres undefined) 24.3%
O=C(NN1C(=O)C2C(C1=O)C1C=CC2C12CC2)c1ccncc1 (centres undefined) 0.7%
CC(C)CNS(=O)(=O)c1ccc(CC(C)C)cc1 1.9%
CCc1nnc(NS(=O)(=O)c2ccc(NC(=S)NC(=O)/C=C/c3ccc([N+](=O)[O-])cc3)cc2)s1 12.8%
CSc1ccc(/C=C/C(=O)N2CCCN(C)CC2)cc1 4%
COc1ccc(C2=[N+]([O-])C(C)(C)C(c3ccccc3)=N2)cc1 6.6%
CCOC(=O)CN1C(=O)CN(c2ccc(C)cc2)C1=O 5.5%
Cc1cc(C)n2nnnc2c1C#N 1.6%
C=CCn1c(SCCC)nc(O)cc1=O 3%
COC(=O)c1cc2ccccc2oc1=O -2.6%
CCO/C=C1/C(=O)N(CC)c2ccccc21 -7.3%
CCn1c(SC(C)C(=O)O)nnc1-c1cccnc1 (centres undefined) -1.4%
CC(C)(C)c1ccc(C(CC(=O)O)NC(=O)Cc2ccc(Cl)cc2)cc1 (centres undefined) -2.3%
COc1ccc(-c2nc(CN3CCN(Cc4cccc(F)c4)CC3)c(C)o2)cc1 13.6%
CC(C)(C)C(=O)Nc1ccc(C(=O)Nc2cccc(Oc3ccc(C(=O)O)c(C(=O)O)c3)c2)cc1 24%
O=C(Nc1ccc(S(=O)(=O)N2CCOCC2)cc1)c1ccc(S(=O)(=O)N2CCOCC2)cc1 -5.8%
CC1=C(C#N)c2nc(N)c(C#N)c(C)c2/C1=C\c1ccc(OCC(=O)O)c(Cl)c1 0%
Nc1ccc(Br)c2c1C(=O)c1ccccc1C2=O 7.9%
CC(NC(=O)C1CCCN(S(=O)(=O)c2cccs2)C1)c1ccccc1 (centres undefined) 0.2%
COCCNC(=O)/C(C#N)=C/c1ccc(OCc2ccc(F)cc2)cc1 -1.7%
Cc1ccc(NC(=O)CCC(=O)OCc2ccc(Br)cc2)cc1 1.1%
CC(C)(C)c1nnc(N/N=C/c2ccc(O)cc2)n(N)c1=O 18.4%
O=C(NC(=S)Nc1ccc(S(=O)(=O)Nc2nccs2)cc1)c1ccccc1 -2.4%
COc1cc(NS(=O)(=O)c2ccc(NC(=O)/C(=C/c3ccccc3Cl)NC(=O)c3ccccc3)cc2)nc(OC)n1 13.9%
CCc1nnc(NS(=O)(=O)c2ccc(NC(=S)NC(=O)/C=C/c3cccs3)cc2)s1 15.5%
CC12CCC(C(=O)N(NC(=O)c3ccc(O)cc3)C1=O)C2(C)C (centres undefined) -2.6%
CCOC(=O)CNC(=S)N(Cc1cccs1)C1CCCC1 0.7%
COc1ccccc1CN1CC(C(=O)N(C)Cc2ccc(C)o2)CCC1=O (centres undefined) -3.9%
O=C(C1CCN(S(=O)(=O)c2ccc(F)cc2)CC1)N1CC=C(c2ccccc2)CC1 3%
CC(SCc1ccccc1)C(=O)Nc1ccccc1Br (centres undefined) -6.3%
Cc1nc(N)sc1-c1csc(Nc2ccccc2)n1 3.2%
O=C(CNC(=O)c1ccccc1F)NC1CCN(Cc2ccccc2)CC1 -3.7%
CC(=O)Nc1ccc(N=Cc2c(O)ccc3ccccc23)cc1 -0.3%
O=c1[nH]n(-c2ccccc2)c(=O)c2ccccc12 0%
CN(CC(=O)Nc1cccc(F)c1)C(=O)c1ccc(-c2ccc(Cl)cc2)o1 4.6%
Cn1cc(NC(=O)OCc2ccc(Cl)cc2)c(C(F)(F)F)n1 1.5%

displacement, active:
O=C(Nc1ccc(Nc2ccncc2)cc1)c1ccc(Nc2ccnc3ccc([N+](=O)[O-])cc23)cc1 60%
Cc1nc(N)sc1-c1csc(Nc2ncccn2)n1 57.3%
CN(C)C(=O)c1ccc2c(c1[N+](=O)[O-])C(=O)c1ccccc1C2=O 60.6%
Oc1c(/C=N/Nc2cccc3cccnc23)ccc2ccccc12 93.1%
CCOCCCNc1nc2c(C)cccn2c(=O)c1/C=C1\SC(=S)N(C(C)CC)C1=O (centres undefined) 53.2%
C=CCNC(=S)Nc1ccc2nsnc2c1 52.1%
O=c1cc2oc3cc(O)c(O)cc3c(-c3ccccc3O)c-2cc1O 83.3%
O=C(NN1C(=O)C2CC=C(Cl)CC2C1=O)c1ccncc1 (centres undefined) 69.4%
